# Source: PubChem BioAssay (NCATS)
# Results filed as inconclusive are left out. Entries that show only a call come without a potency. The source made the active and inactive calls. Unless noted, calls come from the whole dose curve; as a rule, active = well fitted curve in the direction sought with a large enough effect; inconclusive = small, poorly fitted or top-dose-only effect, or another doubt; inactive = no such curve, though single readings can be large; an effect the other way counts as inactive or inconclusive.
# How the values were obtained:
# [1] = system: Zika virus NS2B-NS3 protease; assay: Primary screen GU AMC qHTS for Zika virus inhibitors (AID 1347154); note: nearly all actives have a fitted effect of over 70% in size
# Procedure, shortened: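 Unlinked Zika NS2B hydrophilic domain–NS3 protease complex at 25 nM in 10 mM Tris-HCl pH 8.0, 0.01% Tween 20, with an AMC peptide substrate. Fluorescence change (340/450 nm) over 15 min at room temperature, normalized to controls, fitted to 4-parameter Hill.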
# [2] = NCATS anti-infectives library activity on HEK293 viability as a counter-qHTS vs the C. elegans viability qHTS (AID 1745854)
# Procedure, shortened: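 CellTiter-Glo luminescence, read on a CCD imager, scored viability of HEK293 cells after 24 hr compound exposure at 37C. Library tested in several concentrations, 1:5 steps, up to 41.7 uM; digitonin served as control.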
# [3] = target: Glucocorticoid receptor (Homo sapiens) (UniProt P04150); assay: GR-GFP Redistribution (AID 450;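 active = compounds whose dose series gives a full or clear partial fitted curve of increased nuclear translocation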; note: potency is the fitted concentration of half-maximal effect); conditions: U2OS GR-GFP nuclear translocation, laser cytometry, 2 h
# Sequence of Glucocorticoid receptor (Homo sapiens) (P04150 whole entry, looked up, the tested form may be a part): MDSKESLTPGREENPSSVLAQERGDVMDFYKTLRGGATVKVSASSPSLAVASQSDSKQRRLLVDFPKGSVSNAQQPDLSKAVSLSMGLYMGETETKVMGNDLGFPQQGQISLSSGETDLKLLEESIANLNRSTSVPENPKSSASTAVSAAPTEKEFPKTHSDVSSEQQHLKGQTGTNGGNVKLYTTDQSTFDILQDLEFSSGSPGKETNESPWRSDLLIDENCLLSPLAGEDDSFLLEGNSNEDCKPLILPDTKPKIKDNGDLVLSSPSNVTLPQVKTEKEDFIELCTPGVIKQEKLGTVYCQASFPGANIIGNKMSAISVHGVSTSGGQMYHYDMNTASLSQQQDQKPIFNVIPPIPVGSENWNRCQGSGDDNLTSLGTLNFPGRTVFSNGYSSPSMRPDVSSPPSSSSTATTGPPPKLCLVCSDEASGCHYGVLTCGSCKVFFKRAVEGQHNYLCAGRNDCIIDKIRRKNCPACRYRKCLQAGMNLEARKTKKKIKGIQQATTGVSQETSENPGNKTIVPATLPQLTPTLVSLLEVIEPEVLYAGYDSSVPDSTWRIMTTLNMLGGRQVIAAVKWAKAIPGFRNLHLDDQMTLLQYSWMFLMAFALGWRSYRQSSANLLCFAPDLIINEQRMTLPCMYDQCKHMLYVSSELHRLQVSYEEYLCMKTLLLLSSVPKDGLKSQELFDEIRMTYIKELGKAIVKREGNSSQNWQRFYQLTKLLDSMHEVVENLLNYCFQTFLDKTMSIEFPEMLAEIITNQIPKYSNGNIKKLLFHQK
# [4] = target: Glucocorticoid receptor (Homo sapiens) (UniProt P04150); assay: GR-EFC Redistribution (AID 451; calls by dose curve; note: potency is the fitted concentration of half-maximal effect); conditions: CHO-K1 GR-EFC translocation, beta-gal luminescence, 2 h
# Procedure, shortened: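 CHO-K1 cells expressing nuclear EA and GR-ED fragments of b-gal; compounds titrated up to 46 uM final, 2 h at 37 C. GR nuclear translocation read as complemented b-gal luminescence after 1 h RT detection.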
# [5] = target: Mitogen-activated protein kinase 10 (Mus musculus) (UniProt Q61831); assay: JNK3 AlphaScreen Assay (AID 530; active = well fitted curve in either direction with a large enough effect, not every such curve was filed as active;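 note: kinase came from lysate of stimulated human HepG2 cells; signal reports phosphorylation of biotinylated GST-cJun 1-79 at Ser73 with 10 µM ATP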)
# Procedure, shortened: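 HepG2 lysate (IL-1b/TNFa pre-activated) + biotin-GST-cJun 1-79 + anti-pSer73 cJun; cpd titration, 15 min RT; ATP 10 uM start; Tris pH 7.6, MgCl2, DTT, vanadate; beads in EDTA buffer; AlphaScreen.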
# [6] = target: 3',5'-cyclic-AMP phosphodiesterase 4B (Homo sapiens) (UniProt Q07343); assay: qHTS Assay for Inhibitors of PDE-IV (AID 607; active = well fitted activation curve with a large enough effect in the main read-out, with a control signal flat, not every such curve was filed as active)
# Sequence of 3',5'-cyclic-AMP phosphodiesterase 4B (Homo sapiens) (Q07343 whole entry, looked up): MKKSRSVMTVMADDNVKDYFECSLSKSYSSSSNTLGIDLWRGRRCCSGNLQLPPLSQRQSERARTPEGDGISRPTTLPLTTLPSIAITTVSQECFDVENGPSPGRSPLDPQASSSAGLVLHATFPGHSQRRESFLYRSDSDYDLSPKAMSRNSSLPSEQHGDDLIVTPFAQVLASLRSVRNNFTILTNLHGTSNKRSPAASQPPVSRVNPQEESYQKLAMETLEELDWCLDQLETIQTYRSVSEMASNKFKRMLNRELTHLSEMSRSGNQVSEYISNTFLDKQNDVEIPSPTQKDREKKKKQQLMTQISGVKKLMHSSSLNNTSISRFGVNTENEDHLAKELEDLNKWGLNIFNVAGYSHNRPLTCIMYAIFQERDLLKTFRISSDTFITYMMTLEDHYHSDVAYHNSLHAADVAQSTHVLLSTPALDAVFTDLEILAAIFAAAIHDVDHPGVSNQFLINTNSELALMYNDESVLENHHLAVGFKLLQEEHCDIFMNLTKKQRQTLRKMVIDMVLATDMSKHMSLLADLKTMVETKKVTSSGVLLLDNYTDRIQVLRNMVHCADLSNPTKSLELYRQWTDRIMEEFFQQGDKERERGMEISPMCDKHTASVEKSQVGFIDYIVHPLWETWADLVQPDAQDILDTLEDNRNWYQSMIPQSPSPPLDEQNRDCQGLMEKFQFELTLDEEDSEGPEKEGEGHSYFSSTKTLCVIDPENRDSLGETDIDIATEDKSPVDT
# Procedure, shortened: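 The readout is membrane depolarisation from a cAMP-sensing CNG channel, detected with a potential dye at ex 535/em 590. Cells were HEK293-derived (endogenous PDE-IV) at 1000 cells/well, titrated up to 22.9 uM final.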
# [7] = qHTS Assay for Lipid Storage Modulators (AID 1519; calls by dose curve); conditions: Drosophila S3 cells, BODIPY lipid droplet/cell ratio, laser cytometry, cells loaded with oleic acid; for activity change, negative = inhibition: at 57.5 µM (top of the series)
# Procedure, shortened: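 Cells seeded at 5,000 per well were treated with compounds over a concentration series and loaded with oleic acid (400 uM, as added). Lipid droplet fluorescence (488 nm excitation, 500-530 nm channel) was read by laser-scanning cytometry and normalized to 20 uM Triacsin C.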
# [8] = target: Ubiquitin carboxyl-terminal hydrolase 1 (Homo sapiens) (UniProt O94782); assay: Inhibitors of USP1/UAF1: Pilot qHTS (AID 504865);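 note: rhodamine fluorescence freed from ubiquitin-rhodamine substrate followed over time; top concentration of the series differs between compounds; nearly all actives have a fitted effect of over 35% in size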
# Sequence of Ubiquitin carboxyl-terminal hydrolase 1 (Homo sapiens) (O94782 whole entry, looked up): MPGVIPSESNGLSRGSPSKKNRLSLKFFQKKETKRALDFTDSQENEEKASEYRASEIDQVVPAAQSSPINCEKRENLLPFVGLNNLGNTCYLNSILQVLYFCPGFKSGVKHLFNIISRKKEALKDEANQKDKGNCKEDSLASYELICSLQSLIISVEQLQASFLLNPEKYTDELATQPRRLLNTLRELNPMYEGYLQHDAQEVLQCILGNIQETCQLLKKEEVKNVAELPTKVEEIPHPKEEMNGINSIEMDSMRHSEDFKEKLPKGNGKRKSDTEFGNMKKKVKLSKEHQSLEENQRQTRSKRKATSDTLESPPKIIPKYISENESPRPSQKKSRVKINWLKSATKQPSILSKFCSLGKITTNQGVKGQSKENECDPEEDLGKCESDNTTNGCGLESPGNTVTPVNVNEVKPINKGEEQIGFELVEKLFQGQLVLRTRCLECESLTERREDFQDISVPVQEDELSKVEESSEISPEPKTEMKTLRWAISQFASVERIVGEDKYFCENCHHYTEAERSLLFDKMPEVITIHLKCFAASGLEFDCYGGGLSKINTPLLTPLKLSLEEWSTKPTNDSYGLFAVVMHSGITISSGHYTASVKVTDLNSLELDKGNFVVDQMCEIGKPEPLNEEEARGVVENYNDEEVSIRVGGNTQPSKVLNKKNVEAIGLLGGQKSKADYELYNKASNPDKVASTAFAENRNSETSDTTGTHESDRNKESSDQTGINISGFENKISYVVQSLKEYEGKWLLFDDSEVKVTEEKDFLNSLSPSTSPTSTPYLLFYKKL
# Procedure, shortened: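 Deubiquitinase activity followed as kinetic rhodamine fluorescence release from 150 nM Ub-Rho. 1 nM USP1/UAF1 with compound, after 15 min room-temperature preincubation, in HEPES pH 7.8 buffer containing TCEP, EDTA, BSA and Tween-20.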
# [9] = target: DNA dC->dU-editing enzyme APOBEC-3G (Homo sapiens) (UniProt Q9HC16); assay: qHTS for inhibitors of Vif-A3G interactions: Validation (AID 588379)
# Sequence of DNA dC->dU-editing enzyme APOBEC-3G (Homo sapiens) (Q9HC16 whole entry, looked up): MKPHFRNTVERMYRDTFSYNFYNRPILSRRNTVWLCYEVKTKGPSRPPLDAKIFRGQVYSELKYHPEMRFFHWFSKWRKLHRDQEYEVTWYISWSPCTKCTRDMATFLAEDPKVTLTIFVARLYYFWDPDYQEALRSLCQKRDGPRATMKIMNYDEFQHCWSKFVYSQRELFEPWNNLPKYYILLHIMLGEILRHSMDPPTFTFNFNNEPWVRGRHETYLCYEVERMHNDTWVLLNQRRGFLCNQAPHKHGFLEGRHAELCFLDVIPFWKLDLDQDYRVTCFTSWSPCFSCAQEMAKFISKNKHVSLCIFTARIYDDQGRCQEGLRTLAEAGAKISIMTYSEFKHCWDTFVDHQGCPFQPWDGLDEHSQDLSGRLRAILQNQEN
# Procedure, shortened: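 Yellow fluorescence (Ex 488, Em 500-530) of Vif-coexpressing HeLa A3G-eYFP cells, scanned by Acumen cytometer, reports blocked A3G degradation. Cells plated at 700/well overnight at 37 deg C before compound addition, then a further overnight compound incubation at 37 deg C.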
# [10] = Confirmation and Secondary Assay for Modulators of Hemoglobin Beta Chain Splicing at IVS2 654 locus (AID 910);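 note: HeLa cells stably carrying EGFP split by mutant beta-globin IVS2-654 intron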
# Procedure, shortened: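 HeLa cells stably expressing EGFP interrupted by β-globin IVS2-654 intron, seeded overnight in Opti-MEM/2% FCS, then treated 2 days at 37 °C. Restored splicing read as total peak GFP intensity per well by laser scanning cytometry (488 nm excitation, 500–520 nm emission); 500 nM antisense PNA as control.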
# [11] = Confirmation and Secondary Assay for Modulators of Hemoglobin Beta Chain Splicing at IVS2 705 locus (AID 930);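 note: HeLa cells stably expressing the EGFP-705 splicing reporter; GFP fluorescence per well restored by corrected splicing of the IVS2-705 intron in EGFP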
# Procedure, shortened: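 Secondary splice-site specificity test uses HeLa expressing CMV-driven EGFP interrupted by IVS2-705; cells were treated 2 days at 37C with 500 nM antisense PNA as positive control.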
# [12] = target: Cytochrome P450 2D6 (Homo sapiens) (UniProt P10635); assay: Cytochrome P450 family 2 subfamily D member 6 (CYP2D6) small molecule antagonists: luciferase biochemical (cell-free) qHTS assay (AID 1645840; active = well fitted curve in the direction sought with a large enough effect in the repeat runs; an effect the other way counts as inactive or inconclusive; note: nearly all actives have a fitted effect of over 55% in size)
# Sequence of Cytochrome P450 2D6 (Homo sapiens) (P10635 whole entry, looked up): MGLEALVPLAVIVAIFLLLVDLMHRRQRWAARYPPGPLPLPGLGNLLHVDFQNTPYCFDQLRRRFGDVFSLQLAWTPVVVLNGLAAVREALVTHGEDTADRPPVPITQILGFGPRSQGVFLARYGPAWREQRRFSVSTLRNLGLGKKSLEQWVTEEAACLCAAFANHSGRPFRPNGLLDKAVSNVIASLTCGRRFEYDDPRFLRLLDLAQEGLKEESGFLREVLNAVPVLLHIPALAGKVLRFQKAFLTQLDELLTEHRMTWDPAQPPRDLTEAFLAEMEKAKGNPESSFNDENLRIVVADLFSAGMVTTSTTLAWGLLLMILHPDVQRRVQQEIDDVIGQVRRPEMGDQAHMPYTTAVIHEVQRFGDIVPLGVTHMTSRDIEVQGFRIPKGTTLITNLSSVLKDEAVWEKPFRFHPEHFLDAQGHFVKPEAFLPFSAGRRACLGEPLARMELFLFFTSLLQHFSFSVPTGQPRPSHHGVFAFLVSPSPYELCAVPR
# Procedure, shortened: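 P450-Glo CYP2D6 system: proluciferin substrate converted by enzyme to luciferin, read by luminescence proportional to activity. Enzyme-substrate mix with compound 10 min at room temperature, then NADPH regeneration 1 h before detection reagent.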
# [13] = target: Cytochrome P450 3A4 (Homo sapiens) (UniProt P08684); assay: Cytochrome P450 family 3 subfamily A member 4 (CYP3A4) small molecule antagonists: luciferase qHTS assay (AID 1645841; active = well fitted curve in the direction sought with a large enough effect in the repeat runs; an effect the other way counts as inactive or inconclusive; note: nearly all actives have a fitted effect of over 45% in size)
# Procedure, shortened: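 P450-Glo CYP3A4 enzyme with proluciferin substrate preincubated 10 min with compound at room temperature, then NADPH regeneration 1 h. Luciferin detection reagent added for 20 min; luminescence recorded. Ketoconazole positive control.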
# [14] = target: Cytochrome P450 1A2 (Homo sapiens) (UniProt P05177); assay: p450-cyp1a2 (AID 410; calls by dose curve; note: potency is the fitted concentration of half-maximal effect)
# Sequence of Cytochrome P450 1A2 (Homo sapiens) (P05177 whole entry, looked up): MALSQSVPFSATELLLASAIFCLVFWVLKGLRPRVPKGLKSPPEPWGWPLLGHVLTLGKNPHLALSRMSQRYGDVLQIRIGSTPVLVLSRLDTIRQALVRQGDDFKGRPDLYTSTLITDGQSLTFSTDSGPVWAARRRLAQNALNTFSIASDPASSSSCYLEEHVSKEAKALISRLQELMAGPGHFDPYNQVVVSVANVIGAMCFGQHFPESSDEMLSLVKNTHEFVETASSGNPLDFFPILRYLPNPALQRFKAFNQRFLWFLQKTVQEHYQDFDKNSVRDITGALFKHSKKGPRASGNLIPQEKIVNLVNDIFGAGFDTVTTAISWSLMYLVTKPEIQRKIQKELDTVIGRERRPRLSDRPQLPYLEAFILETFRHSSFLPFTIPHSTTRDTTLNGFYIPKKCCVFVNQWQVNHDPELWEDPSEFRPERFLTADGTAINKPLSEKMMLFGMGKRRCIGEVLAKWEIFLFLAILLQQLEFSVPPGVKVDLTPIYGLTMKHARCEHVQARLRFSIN
# Procedure, shortened: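 20nM CYP1A2, 100uM Luciferin-ME (=Km), 100mM KPO4; cpd 10 min RT; +NADPH regen, 60 min RT; stop/detect 20 min; luminescence. Normalized to furafylline 57 uM = full inhibition.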
# [15] = target: Cytochrome P450 2C9 (Homo sapiens) (UniProt P11712); assay: qHTS Assay for Inhibitors and Substrates of Cytochrome P450 2C9 (AID 883); note: potency is the fitted concentration of half-maximal effect; nearly all actives have a fitted effect of over 60% in size
# Sequence of Cytochrome P450 2C9 (Homo sapiens) (P11712 whole entry, looked up): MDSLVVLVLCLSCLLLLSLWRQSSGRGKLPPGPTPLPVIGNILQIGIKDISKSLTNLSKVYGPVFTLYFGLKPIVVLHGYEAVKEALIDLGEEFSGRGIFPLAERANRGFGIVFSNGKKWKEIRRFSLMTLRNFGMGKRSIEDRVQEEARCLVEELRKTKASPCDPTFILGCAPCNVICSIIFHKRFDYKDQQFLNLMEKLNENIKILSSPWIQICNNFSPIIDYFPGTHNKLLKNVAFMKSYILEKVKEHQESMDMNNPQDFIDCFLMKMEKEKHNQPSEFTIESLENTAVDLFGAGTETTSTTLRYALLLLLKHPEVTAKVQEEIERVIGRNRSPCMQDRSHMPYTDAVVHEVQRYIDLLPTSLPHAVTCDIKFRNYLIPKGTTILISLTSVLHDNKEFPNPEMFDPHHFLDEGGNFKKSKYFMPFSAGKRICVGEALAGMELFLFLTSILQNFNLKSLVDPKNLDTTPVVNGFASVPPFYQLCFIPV
# Procedure, shortened: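 Human CYP2C9 (10nM) with Luciferin-H at 100uM (its KM) in 25mM KPO4; compound preincubated 10 min at 37C, then NADPH regeneration for 60 min at 37C. Luciferin read by luminescence after detection reagent; normalized to 57uM sulphaphenazole as full inhibition.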
# [16] = target: Cytochrome P450 2C19 (Homo sapiens) (UniProt P33261); assay: qHTS Assay for Inhibitors and Substrates of Cytochrome P450 2C19 (AID 899); note: potency is the fitted concentration of half-maximal effect; nearly all actives have a fitted effect of over 60% in size
# Sequence of Cytochrome P450 2C19 (Homo sapiens) (P33261 whole entry, looked up): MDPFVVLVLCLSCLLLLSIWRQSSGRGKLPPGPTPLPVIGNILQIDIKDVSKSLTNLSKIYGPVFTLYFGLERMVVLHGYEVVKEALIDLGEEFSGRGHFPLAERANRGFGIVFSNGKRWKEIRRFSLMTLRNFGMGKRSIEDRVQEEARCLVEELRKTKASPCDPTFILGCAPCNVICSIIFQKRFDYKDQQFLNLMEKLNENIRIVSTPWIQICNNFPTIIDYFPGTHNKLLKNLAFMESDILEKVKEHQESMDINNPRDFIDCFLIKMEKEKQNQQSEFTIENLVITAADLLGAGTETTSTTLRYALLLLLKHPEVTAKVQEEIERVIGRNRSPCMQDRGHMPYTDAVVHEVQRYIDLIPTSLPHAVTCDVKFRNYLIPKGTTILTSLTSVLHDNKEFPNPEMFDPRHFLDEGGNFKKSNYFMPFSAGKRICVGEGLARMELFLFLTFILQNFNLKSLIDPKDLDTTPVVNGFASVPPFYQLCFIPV
# Procedure, shortened: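 5 nM human CYP2C19 with 10uM Luciferin-H EGE (at KM) in 50mM KPO4, compound preincubated 10 min at 37C, then NADPH regeneration for 60 min at 37C. Luciferin read by luminescence after detection reagent; normalized to 57uM ketoconazole as full inhibition.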
# [17] = qHTS profiling of the MIPE4 collection as inhibitors of Plasmodium falciparum (3D7) proliferation (AID 743344; call rule not given here); conditions: P. falciparum 3D7 in erythrocytes, SYBR Green DNA fluorescence, 72 h; at 28.5 µM (top of the series)
# Procedure, shortened: (§1)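 Parasite DNA was quantified by SYBR Green I fluorescence (ex 485, em 535 nm) after overnight lysis in saponin/Triton buffer at room temperature. Cultures at 0.3% parasitemia and 2.5% hematocrit were first exposed to compound for 72 h at 37 C; signals were normalised to artemisinin (0.29 uM) and vehicle wells.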
# [18] = qHTS profiling of the MIPE4 collection as inhibitors of Plasmodium falciparum (DD2) proliferation (AID 743345; call rule not given here); conditions: P. falciparum Dd2 in erythrocytes, SYBR Green DNA, 72 h; at 28.5 µM (top of the series)
# Procedure, shortened: as §1
# [19] = qHTS profiling of the MIPE4 collection as inhibitors of Plasmodium falciparum (DD2) proliferation (Rep 2) (AID 743346; call rule not given here); conditions: P. falciparum Dd2 in erythrocytes, SYBR Green DNA, 72 h; at 28.5 µM (top of the series)
# Procedure, shortened: as §1
# [20] = qHTS profiling of the MIPE4 collection as inhibitors of Plasmodium falciparum (HB3) proliferation (AID 743347; call rule not given here); conditions: P. falciparum HB3 in erythrocytes, SYBR Green DNA, 72 h; at 28.5 µM (top of the series)
# Procedure, shortened: as §1
# [21] = Primary qHTS for inhibitors of nuclear receptor binding SET domain protein 2 (NSD2) in an RCH-ACV wild type WT cells (2C) (AID 1645877); note: nearly all actives have a fitted effect of over 70% in size
# [22] = target: Glutathione peroxidase 1 (Homo sapiens) (UniProt P07203); assay: Primary qHTS Assay for Inhibitors of Recombinant Selenoprotein Glutathione Peroxidase 1 (GPX1) (AID 1845191); note: nearly all actives have a fitted effect of over 65% in size
# Sequence of Glutathione peroxidase 1 (Homo sapiens) (P07203 whole entry, looked up): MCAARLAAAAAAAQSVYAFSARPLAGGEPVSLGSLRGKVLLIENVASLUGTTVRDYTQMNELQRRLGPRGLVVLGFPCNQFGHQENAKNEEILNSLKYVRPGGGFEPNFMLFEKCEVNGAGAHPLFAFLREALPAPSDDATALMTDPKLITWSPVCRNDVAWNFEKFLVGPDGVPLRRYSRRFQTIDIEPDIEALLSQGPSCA
# Procedure, shortened: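 GR-coupled readout: NADPH consumption tracked by fluorescence, ex 340/em 450 nm, at t=0 and after 15 min at RT. Final mix 10 nM GPX1, 1 mM GSH, 0.5 mM CHP, 0.5 mM NADPH, 100 nM GR, 0.01% BSA, following 30 min enzyme–compound preincubation.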
# [23] = target: Cytochrome P450 2D6 (Homo sapiens) (UniProt P10635); assay: qHTS Assay for Inhibitors and Substrates of Cytochrome P450 2D6 (AID 891); note: potency is the fitted concentration of half-maximal effect; nearly all actives have a fitted effect of over 60% in size
# Procedure, shortened: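 Luminescent read-out of luciferin formed by 5 nM human CYP2D6 demethylating 30 uM Luciferin-ME EGE (Km level) over 60 min at room temperature after NADPH regeneration addition. Data normalized to full inhibition by 1.43 uM quinidine.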
# [24] = measured here: cell count channel max response
# [25] = measured here: lipid channel max response
smiles,measurement,setting,value
O=C(/C=C/c1ccccc1)NC(NC(=S)Nc1cccc2cccnc12)C(Cl)(Cl)Cl (centres undefined),Potency,[1],inactive
same,outcome,[2],inactive
N#Cc1ccccc1OC[C@H](O)CNCCNC(=O)Nc1ccccc1,Potency,[3],> 46 µM (inactive)
same,Potency,[4],> 46 µM (inactive)
same,Potency,[5],inactive
same,Potency,[6],inactive
same,"activity change, negative = inhibition",[7],0.479% (inactive)
same,max response,[7]; [24],6.59%
same,max response,[7]; [25],10.2%
same,Potency,[8],inactive
same,Potency,[9],inactive
same,Potency,[1],inactive
CC(C)c1cccc(O)c(=O)c1,outcome,[10],inactive
same,outcome,[11],inactive
same,Potency,[8],inactive
same,Potency,[1],inactive
same,Potency,[12],inactive
same,outcome,[13],inactive
same,outcome,[2],inactive
O=C(O)c1ccc2c3c1cccc3c(=O)n1c3ccccc3nc21,Potency,[14],15.8 µM (active)
same,Potency,[3],> 46 µM (inactive)
same,Potency,[4],> 46 µM (inactive)
same,Potency,[15],158 nM (active)
same,Potency,[16],3.98 µM (active)
same,Potency,[8],inactive
same,Potency,[9],inactive
same,"parasite growth, % of DMSO control",[17],91.8%
same,"parasite growth remaining, % of DMSO control (lower = more inhibition)",[18],97.7%
same,"parasite growth, % of control (lower = inhibition)",[19],85.8%
same,"growth, % of control",[20],60.1%
same,Potency,[1],inactive
same,Potency,[21],inactive
same,Potency,[22],inactive
CC1(C)CO[C@H](CC(=O)O)CN1,Potency,[3],> 46 µM (inactive)
same,Potency,[4],> 46 µM (inactive)
same,Potency,[5],inactive
same,Potency,[6],inactive
same,Potency,[23],6.3 nM (active)
same,Potency,[16],5.01 µM (active)
same,"activity change, negative = inhibition",[7],-3% (inactive)
same,max response,[7]; [24],-8.35%
same,max response,[7]; [25],-12.8%
same,Potency,[9],inactive
same,Potency,[1],inactive
